# Laboratory results taken from ChEMBL document CHEMBL4513216, “Probing the Open Global Health Chemical Diversity Library for Multistage-Active Starting Points for Next-Generation Antimalarials” (ACS Infect Dis, 2020).
# Out of some 69,000 compounds screened, about 8,600 (12%) showed an effect of 50% or more. Many of the other results were omitted from the sample, so strong results are more common in it than they were.
# System: Plasmodium berghei
# Assay: Screen against P. berghei liver stage (PbLuc), transformed with Luciferase, at 10uM
# Type: functional, HepG2
# Conditions: tested at 10 uM
row,SMILES,INHIBITION [%]
1,CN(C)c1cc(CNC(=O)c2cccnc2O)ccn1,9.64
2,CCC(=O)Nc1ccccc1Sc1nc(Br)nn1C,3.31
3,CCOCCSc1nnc(-c2cn(CC)nc2OCC)n1C,1.95
4,CCCc1cc(C(=O)N(Cc2cccnc2)Cc2cccnc2)[nH]n1,6.28
5,N#CC(Sc1nnnn1C1CCOCC1)C1CCCCC1 (stereo unspecified),-58.6
6,c1ccc(COC[C@H]2CC[C@H]3[C@H](CCN3Cc3ccccn3)O2)nc1,50.9
7,CN(C)S(=O)(=O)c1ccc(CN2CCCC2c2ccsc2)o1 (stereo unspecified),-0.96
8,CCS(=O)(=O)N1CC(=O)N(CCOc2ccccc2)CC(O)C1 (stereo unspecified),-10.3
9,NC(=O)CSc1ccccc1NCc1nc(Cc2ccccc2)no1,-75.4
10,Cc1ccc(-n2ncc(C(=O)NCC3CCS(=O)(=O)C3)c2C)cc1 (stereo unspecified),-24.2
11,CC(C(=O)NCC(C)(C)c1ccc(Br)cc1)n1cncn1 (stereo unspecified),23.1
12,CC(=O)N1C[C@@H](c2ccsc2)[C@@H]2CN(Cc3ccccc3)CC[C@@H]21,16.9
13,Cn1ncc2c(NCCC34CCCN3CCC4)nc(C3CCCC3)nc21,-12.2
14,OC1(CN2CCCC2)COCCN(c2ncnc3[nH]cnc23)C1 (stereo unspecified),56.1
15,COc1cccc(CN2CCC(O)(c3ccc(C)cn3)CC2)c1OC,-57.5
16,O=C(CCc1nnc(-c2ccccc2)o1)N1CCCC1c1ccccn1 (stereo unspecified),17.8
17,Cc1nc(CNC(=O)NCc2cccnc2N(C)C)cs1,-27.8
18,CCc1nc(CNC2CCN(c3ccc(OC)cc3)CC2)cs1,34
19,COc1cccc(N2CCN(CC(O)c3ccc(C)cc3)CC2)c1 (stereo unspecified),17.4

row,SMILES,INHIBITION [%]
1,CNc1cc(C)nc(N2Cc3cnn(Cc4ccc(F)cc4)c3C2)n1,75.1
2,Cc1cc(N2CCCC(c3nccnc3N(C)C)C2)ncn1 (stereo unspecified),5.25
3,CC(C)=CCCC(C)CN1CCC(n2cc(CO)nn2)CC1 (stereo unspecified),-109
4,COCCn1ccc(=O)c(OCC(=O)Nc2ccc(OC)c(Cl)c2)c1C,-38
5,COCC1CC2(CCN(C(C)=O)CC2)CN1Cc1csc(C)n1 (stereo unspecified),79.6
6,CC(C)CCN1CCc2cc(C(=O)N(C)C)c(NCC3CC3)nc2CC1,-35
7,CN(Cc1noc(C2CC2)n1)C1CCN(CCn2cc(C#N)cn2)C1 (stereo unspecified),37.4
8,CN1CCN(C2CCN(Cc3cn4ccccc4n3)CC2)C1=O,-22.3
9,Cc1nc(C)n(CC2CCCN(Cc3nnc(C4CC4)o3)C2)n1 (stereo unspecified),2.05
10,O=C(NCc1ccco1)[C@@]12CCO[C@@H]1CCN(CC1CCOCC1)C2,11.4
11,CCCn1cc(C(=O)NCC(=O)NC2CC2)c(C)n1,60.3
12,Fc1ccc(C2(CNC3=NCCCN3)CCC2)cc1,-20.3
13,Cc1cnc(N2CC3(CCN(C(=O)c4cccnc4)C3)C2)nc1,22.2
14,O=C(c1cccc(Cl)c1)N1CCCn2c(CN3CCCCC3)nnc2C1,55.2
15,CC(O)CCN(C)C(=O)Nc1cc(F)cc(Br)c1 (stereo unspecified),42.6
16,O=C(Cc1c(F)cccc1Cl)Nc1cc(N2CCOCC2)ncn1,30.9
17,Cc1cnn(CC2CCCN2CC(=O)NC2CCOCC2)c1 (stereo unspecified),15.3
18,C[C@@H](CO)Nc1cc(-c2cn[nH]c2)ncn1,20.4
19,Cc1occc1CNC(=O)N1CCC(Cc2cnn(C)c2)C1 (stereo unspecified),-24.15

row,SMILES,INHIBITION [%]
1,CCN1Cc2c(C(=O)NCC3CC3)ncn2-c2ccccc2S1(=O)=O,0.139
2,COC(=O)c1ccn(COc2ccccc2Cl)n1,-15.5
3,CC(NCc1cccc(NC(=O)C2CCCCC2)c1)c1cnn(C)c1 (stereo unspecified),45.4
4,Cn1ccc(CN2CCC(NC(=O)C3CCCCC3)CC2)cc1=O,5.907
5,CC(C)c1cc(=O)[nH]c(-n2nc(C3CC3)cc2N)n1,97
6,Cc1ccccc1CNC(C)c1ccc(OCC(=O)NC2CC2)cc1 (stereo unspecified),7.08
7,CC(C)n1ncc2c1NC(=O)CC21C(=O)Nc2c(Cl)cc(Cl)cc21 (stereo unspecified),-35.5
8,Cc1nc(N2CCCC2)nc2c1CN(C(=O)N1CCOCC1)CC2,34.9
9,Cc1occc1C(=O)N1C[C@@H](OCc2cccnc2)[C@H]2OCCC[C@@H]21,-63.1
10,CCn1cc(CNCc2ccc(C(=O)OC)cc2)c(C)n1,39.7
11,COc1ccc(CN2C[C@@H]3OCCN(C)[C@@H]3C2)cc1,22.9
12,COC(=O)c1cccc(C(=O)NCc2ccc(C)o2)n1,39.1
13,COc1ccc(NC(C)c2nnnn2-c2ccccc2)cc1F (stereo unspecified),54.3
14,Cc1cnc(CN2CCN(c3nc(C)cs3)C(C)C2)cn1 (stereo unspecified),78.8
15,CCc1ccc(C(=O)O)cc1S(=O)(=O)N(C)c1cccc(C#N)c1,24.4
16,Cn1ccnc1Sc1ccc(S(N)(=O)=O)cn1,7.92
17,COc1cccc(N2CCN(CC(O)c3cc(C)ccc3C)CC2)c1 (stereo unspecified),67.9
18,CCc1ccc(CN2CCN(c3ccc(C#N)cc3)C(=O)C2)nc1,62.4
